# Experimental data published in PubChem BioAssay AID463173 (ICCB-Longwood Screening Facility, Harvard Medical School, 2010).
# Screen size: about 52,000 compounds; about 1,700 (3.3%) were called active. This is one part of a sample in which actives are shown more often than they occur. Cut-off read from the data, not from the text of the source: active = survival mostly below about 52% (no sharp cut-off); inactive = mostly above about 56%.
# System: Wild type
# Test: growth inhibition of S. aureus wild type versus tarO mutant, primary screen, teichoic acid synthesis inhibitors, RN4220, OD600 (AID 463173)
# Conditions: S. aureus RN4220 wild type/DeltatarO growth, OD600, 18 h, active compounds read low, screened at 18.75 µg/mL (by protocol)
row,SMILES,survival
1,CCOc1ccc(NC(=O)c2cc3c(s2)-c2ccccc2OC3)cc1,100% (inactive)
2,CC(C)(C)OC(=O)N1CCC(c2c(C(=O)N3CCN(c4ncccn4)CC3)cnn2-c2ccc(F)cc2F)CC1,1% (active)
3,CCOC(=O)c1c(C)oc2nc(C)nc(Nc3ccc(C)c(Cl)c3)c12,80% (inactive)
4,CCCCOc1ccc(CNC(=O)c2ccc3c(c2)N(C)C(=O)C2CCCCN32)cc1 (stereo not drawn),88% (inactive)
5,COc1ccc(C2C(=O)N(C3CCCCCC3)CC(=O)N2Cc2ccccc2)cc1 (stereo not drawn),67% (inactive)
6,CC(=O)Nc1c(C)nn(-c2ccccc2)c1N1CCC(C(=O)Nc2ccc(F)cc2Cl)CC1,60% (inactive)
7,CCOC(=O)c1ccc(NC(=O)CSc2nc(C)c(Cc3ccccc3)c(=O)[nH]2)cc1,80% (inactive)
8,COc1cc2[nH]c(=O)n(CCCC(=O)NCc3ccc(Cl)cc3)c(=O)c2cc1OC,90% (inactive)
9,Cc1sc2c(c1C)c(=O)n(CCc1ccccc1)c(=O)n2Cc1cccc(F)c1,9% (active)
10,COc1ccc(S(=O)(=O)N(CC(=O)N2CCC(C)CC2)c2ccc(C)cc2)cc1,89% (inactive)
11,Cc1ccccc1Cn1nnc2sc3c(c2c1=O)CCCC3,0% (active)
12,O=C(Oc1ccccc1-c1nc(-c2ccccc2)no1)c1ccccc1,100% (inactive)
13,O=S(=O)(c1ccc(Br)cc1)N1CCn2cccc2C1c1ccc(Br)cc1 (stereo not drawn),65% (inactive)
14,CCOc1ccccc1C(=O)N(Cc1cc(OC)c(OC)c(OC)c1)c1ccccn1,82% (inactive)
15,Cc1ccnc(NC(c2ccccc2F)c2ccc3cccnc3c2O)c1 (stereo not drawn),-8% (active)
16,COc1ccc(CNS(=O)(=O)c2cnc(N)nc2)cc1,-4% (active)
17,COc1ccccc1N1CCN(CC(O)COc2ccc(C)cc2C(C)(C)C)CC1 (stereo not drawn),2% (active)
18,Cc1cc(C(F)F)n2ncc(C(=O)NCc3ccccc3)c2n1,108% (inactive)
19,Cc1ccc(-c2cc(C(=O)Oc3ccccc3Cl)no2)cc1C,-6% (active)
20,Cc1ccc(CN2C(=O)C(O)(c3c[nH]c4ccccc34)c3cc(Cl)ccc32)cc1 (stereo not drawn),-11% (active)

row,SMILES,survival
1,COC(=O)c1ccc(CSc2nc3c([nH]c4ccccc43)c(=O)n2-c2cccc(Cl)c2)o1,71% (inactive)
2,O=C(c1cnc(N2CCCCC2)c2ccccc12)N1CCN(c2cccc(Cl)c2)CC1,68% (inactive)
3,COc1cc(Cl)c(C)cc1NC(=O)CNC(=O)Cn1ccc2ccccc2c1=O,65% (inactive)
4,CC(C)N(C(=O)CSc1nc2ccc(Cl)cc2[nH]1)c1ccccc1,81% (inactive)
5,Cc1c(-c2nc(-c3ccc4c(c3)OCO4)no2)nnn1-c1ccc(C(C)C)cc1,73% (inactive)
6,COC(=O)c1cc2sccc2n1Cc1ccc(F)cc1,135% (inactive)
7,COc1ccc(S(=O)(=O)Nc2ccc(-c3cn4ccsc4n3)cc2)cc1C,133% (inactive)
8,CN(C)N1C(=O)CC(N2CCCC2)C1=O (stereo not drawn),101% (inactive)
9,Cc1ccc(N2CCN(Cc3nnc(-c4ccccc4F)o3)CC2)c(C)c1,15% (active)
10,CCN1CCC(N(Cc2cccc(OC)c2)C(=O)Nc2ccc(C)cc2Cl)CC1,53% (inactive)
11,CCN(C(=O)C(=O)Nc1ccc2nc3n(c(=O)c2c1)CCCCC3)c1ccc(F)cc1,94% (inactive)
12,Cc1ccc(-n2nnnc2CNC(=O)c2cc(C(F)(F)F)cc(C(F)(F)F)c2)cc1C,-3% (active)
13,Cc1ccc(-c2nnn(CC(=O)N(Cc3ccccc3)C(C(=O)NC3CCCC3)c3ccco3)n2)cc1 (stereo not drawn),99% (inactive)
14,CCn1c2c(c(=O)n3ncc(C(=O)Nc4ccc(F)c(Cl)c4)c13)CN(Cc1ccc(OC)cc1)CC2,-1% (active)
15,COc1ccc(-c2cc(C(F)(F)F)nc(-n3nc(C(F)(F)F)cc3C)n2)cc1,50% (inactive)
16,Cc1ccc(O)c(CNc2cccc3cccnc23)c1,107% (inactive)
17,COc1ccccc1NC(=O)CSc1ncc2c(n1)-c1cc(Cl)ccc1N(Cc1ccccc1)S2(=O)=O,77% (inactive)
18,COc1ccc(CN2C(=O)N(c3ccc(F)cc3)C(=O)C2CC(=O)Nc2ccccc2)cc1 (stereo not drawn),79% (inactive)
19,O=C(CN1C(=O)CCn2nc(-c3ccccc3)cc21)NCc1ccccc1,124% (inactive)
20,COc1ccc(CC(=O)N(Cc2nc(-c3ccc(C)cc3)no2)C(C)C)cc1,33% (inactive)

row,SMILES,survival
1,CCOc1ccccc1NC(=O)c1c(NC(=O)c2ccccc2C)sc2c1CCC(C)C2 (stereo not drawn),75% (inactive)
2,CC(=O)NC1CC(=O)N(c2ccc3c(c2)OCCO3)C1 (stereo not drawn),66% (inactive)
3,Cc1ccc(Nc2c(-c3ccccc3O)nc3ccc(Br)cn23)cc1,101% (inactive)
4,CNc1nc(OCC#N)nc(N2CCCCC2)n1,119% (inactive)
5,O=C1C(=O)N(C2CCN(C(=O)c3cccc(Cl)c3)CC2)CCN1Cc1ccc(F)cc1,77% (inactive)
6,Clc1cccc(N2CCN(c3ncnc4c3nc3n4CCCCC3)CC2)c1,3% (active)
7,COc1ccc(-n2ccnc(NCCc3ccc(Cl)cc3)c2=O)cc1OC,47% (inactive)
8,O=C(NCCSc1c(-c2ccc(Br)cc2)[nH]c2ccccc12)c1ccc(S(=O)(=O)N2CCOCC2)cc1,84% (inactive)
9,O=C(c1cc(-c2cccc(Cl)c2)on1)N1CCCCC1,66% (inactive)
10,COc1ccc(CNC(=O)c2cnn(-c3ccccc3)c2-n2cccc2)cc1OC,126% (inactive)
11,CCc1ccccc1NC(=O)CN1C(=O)CCSc2ccc(S(=O)(=O)N3CCCC3)cc21,124% (inactive)
12,CC(=O)Nc1ccc(NS(=O)(=O)c2c(C(=O)N3CCCCCC3)c(C)n(C)c2C)cc1,65% (inactive)
13,OCCCn1c(-c2ccc(F)cc2)csc1=Nc1ccc(F)cc1,9% (active)
14,CCCCN(CC)CCNC(=O)CCn1cnc2onc(-c3ccc(F)cc3)c2c1=O,72% (inactive)
15,COc1ccc(CNC(=O)C(CC(C)C)N2Cc3ccccc3C2=O)cc1 (stereo not drawn),134% (inactive)
16,COc1ccccc1N1CCN(C(=O)c2cc(-c3ccc(F)cc3)on2)CC1,73% (inactive)
17,O=C(Nc1ccc(F)c(Cl)c1)N1CCN(C(=O)c2nsc3ccccc23)CC1,70% (inactive)
18,CCOc1ccc(S(=O)(=O)N(CC(=O)NCc2ccccc2OC)c2ccccc2)cc1,58% (inactive)
